# Data published in PubChem BioAssay (EPA / NIEHS).
# Records with an inconclusive call do not appear. Activity calls are given as the source filed them. How the source made its calls, unless noted: active means hit-call score of the fitted dose curve at least 0.9, where 1 is the maximum; inactive means score below 0.9.
# Key:
# [1] = molecular target: Oxysterols receptor LXR-alpha (Homo sapiens) (UniProt Q13133); assay: ATG_LXRa_TRANS: Attagene TRANS-FACTORIAL HepG2 Assay for human Liver X Receptor alpha (LXRa) (AID 2282980; active means hit-call score of the fitted dose curve at least 0.9, where 1 is the maximum); conditions: HepG2 Attagene TRANS reporter, LXRa transactivation
# Chain of Oxysterols receptor LXR-alpha (Homo sapiens) (Q13133 whole entry, looked up, the tested form may be a part): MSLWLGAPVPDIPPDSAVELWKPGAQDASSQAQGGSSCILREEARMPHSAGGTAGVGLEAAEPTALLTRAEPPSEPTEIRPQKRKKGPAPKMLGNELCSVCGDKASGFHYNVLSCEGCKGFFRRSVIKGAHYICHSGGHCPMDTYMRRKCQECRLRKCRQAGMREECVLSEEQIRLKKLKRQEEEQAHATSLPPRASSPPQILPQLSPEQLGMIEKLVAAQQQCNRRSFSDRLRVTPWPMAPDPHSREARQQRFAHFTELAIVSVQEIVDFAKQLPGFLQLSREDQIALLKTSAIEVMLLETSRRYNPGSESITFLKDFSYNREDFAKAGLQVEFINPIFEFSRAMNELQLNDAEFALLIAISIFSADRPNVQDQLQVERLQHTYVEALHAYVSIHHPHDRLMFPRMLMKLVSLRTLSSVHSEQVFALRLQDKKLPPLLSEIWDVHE
# In short: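 Read-out: reporter transcript levels by RT-PCR plus capillary electrophoresis, fluorescence intensity. Transiently transfected HepG2, exogenous NR-GAL4 chimera, GAL4-UAS reporters; 24 h compound exposure. Activity = increase over DMSO negative control.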
# [2] = molecular target: Oxysterols receptor LXR-beta (Homo sapiens) (UniProt P55055); assay: ATG_LXRb_TRANS: Attagene TRANS-FACTORIAL HepG2 Assay for human Liver X Receptor beta (LXRb) (AID 2282981; active means hit-call score of the fitted dose curve at least 0.9, where 1 is the maximum); conditions: HepG2 Attagene TRANS GAL4-LXRb reporter, mRNA
# Chain of Oxysterols receptor LXR-beta (Homo sapiens) (P55055 whole entry, looked up, the tested form may be a part): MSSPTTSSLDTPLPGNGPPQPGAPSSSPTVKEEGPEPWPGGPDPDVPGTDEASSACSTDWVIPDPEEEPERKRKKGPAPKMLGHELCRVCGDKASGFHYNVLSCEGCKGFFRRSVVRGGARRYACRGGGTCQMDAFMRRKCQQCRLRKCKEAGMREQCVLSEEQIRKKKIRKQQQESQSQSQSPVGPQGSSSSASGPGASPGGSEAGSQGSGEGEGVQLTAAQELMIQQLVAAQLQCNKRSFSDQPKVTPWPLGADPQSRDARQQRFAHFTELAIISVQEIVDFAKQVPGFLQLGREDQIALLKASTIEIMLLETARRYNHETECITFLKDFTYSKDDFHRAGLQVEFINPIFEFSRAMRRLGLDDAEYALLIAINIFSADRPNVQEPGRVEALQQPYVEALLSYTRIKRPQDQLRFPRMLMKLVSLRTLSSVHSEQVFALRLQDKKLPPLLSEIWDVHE
# In short: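 Readout: fluorescent reporter mRNA fragments resolved by capillary electrophoresis after RT-PCR. System: transiently transfected human HepG2, exogenous LXRb-Gal4 chimera driving GAL4-UAS reporter, 24 h dosing. Activity fitted upward against DMSO baseline.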
# [3] = ATG_M_06_TRANS: Attagene TRANS-FACTORIAL HepG2 Assay for M06 Transcription Factor (Internal Marker) (AID 2282983; active means hit-call score of the fitted dose curve at least 0.9, where 1 is the maximum); conditions: HepG2 Attagene TRANS M06 internal marker reporter
# In short: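 Read-out: fluorescent reporter cDNA fragments resolved by capillary electrophoresis after RT-PCR and HpaI cut. Source cells were HepG2 carrying transfected multi-reporter GAL4 constructs, dosed 24 h. Increase over DMSO control analysed.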
# [4] = molecular target: Transcriptional activator Myb (Homo sapiens) (UniProt P10242); assay: ATG_Myb_CIS: Attagene CIS-FACTORIAL HepG2 Assay for human Myeloblastosis (Myb) Proto-Oncogene Transcription Factor (AID 2282986); conditions: HepG2 Attagene CIS-FACTORIAL Myb reporter transcription; actives raise or lower the signal
# Chain of Transcriptional activator Myb (Homo sapiens) (P10242 whole entry, looked up): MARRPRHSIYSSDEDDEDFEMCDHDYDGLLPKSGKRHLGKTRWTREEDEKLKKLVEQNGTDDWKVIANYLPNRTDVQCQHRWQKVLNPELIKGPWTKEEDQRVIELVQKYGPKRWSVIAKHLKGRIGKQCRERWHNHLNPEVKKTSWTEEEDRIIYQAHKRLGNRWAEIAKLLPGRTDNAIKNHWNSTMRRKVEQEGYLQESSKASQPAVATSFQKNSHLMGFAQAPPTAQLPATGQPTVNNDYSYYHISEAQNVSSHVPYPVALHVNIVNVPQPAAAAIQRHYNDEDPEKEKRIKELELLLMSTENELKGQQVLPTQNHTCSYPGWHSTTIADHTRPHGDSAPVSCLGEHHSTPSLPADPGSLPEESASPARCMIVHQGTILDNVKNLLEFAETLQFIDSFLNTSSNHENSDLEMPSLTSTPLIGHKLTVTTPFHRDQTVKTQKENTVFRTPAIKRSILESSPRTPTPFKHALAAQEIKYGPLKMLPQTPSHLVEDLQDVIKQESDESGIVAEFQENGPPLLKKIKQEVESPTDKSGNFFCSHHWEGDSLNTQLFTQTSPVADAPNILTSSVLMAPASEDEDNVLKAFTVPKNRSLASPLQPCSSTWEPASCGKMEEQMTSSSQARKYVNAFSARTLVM
# In short: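 Reporter mRNA is quantified by RT-PCR and capillary electrophoresis 24 h after dosing HepG2 cells transfected with cis-regulated reporter units, which track endogenous transcription factor activity. Gain and loss of signal are fitted versus DMSO baseline.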
# [5] = molecular target: Nuclear respiratory factor 1 (Homo sapiens) (UniProt Q16656); assay: ATG_NRF1_CIS: Attagene CIS-FACTORIAL HepG2 Assay for human Nuclear Respiratory Factor 1 (NRF1) Orphan Gene (AID 2282987); conditions: HepG2 NRF1 cis-element reporter, Attagene multiplex; actives raise or lower the signal
# Chain of Nuclear respiratory factor 1 (Homo sapiens) (Q16656 whole entry, looked up): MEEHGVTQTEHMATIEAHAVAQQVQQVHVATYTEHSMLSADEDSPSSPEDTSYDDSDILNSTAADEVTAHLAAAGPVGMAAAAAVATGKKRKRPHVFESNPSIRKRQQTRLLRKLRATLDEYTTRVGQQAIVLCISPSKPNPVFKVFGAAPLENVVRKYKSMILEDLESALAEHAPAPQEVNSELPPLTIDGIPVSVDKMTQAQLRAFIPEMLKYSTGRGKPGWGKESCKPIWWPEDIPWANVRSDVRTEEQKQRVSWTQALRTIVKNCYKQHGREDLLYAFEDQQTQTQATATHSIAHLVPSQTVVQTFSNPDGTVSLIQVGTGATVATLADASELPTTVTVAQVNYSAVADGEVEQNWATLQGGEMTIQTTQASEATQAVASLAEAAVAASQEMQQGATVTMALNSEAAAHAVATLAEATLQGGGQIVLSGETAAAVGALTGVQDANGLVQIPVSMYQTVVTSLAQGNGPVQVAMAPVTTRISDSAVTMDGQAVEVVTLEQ
# In short: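 Endogenous NRF1-driven reporter transcription in transfected HepG2 cells after 24 h treatment. Readout: RT-PCR products, 6-FAM labelled and resolved by capillary electrophoresis; changes fitted both directions relative to DMSO.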
# [6] = ATG_NFI_CIS: Attagene CIS-FACTORIAL HepG2 Assay for human Nuclear Factor I (NFI) (AID 2282989); conditions: HepG2 cis-regulatory reporter, NFI response element transcription; actives raise or lower the signal
# In short: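 HepG2, transient MRTU, 24 h exposure; RNA→cDNA→PCR→FAM label→HpaI→CE fluorescence. Bidirectional fit, DMSO = baseline.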
# [7] = molecular target: Myc proto-oncogene protein (Homo sapiens) (UniProt P01106); assay: ATG_Myc_CIS: Attagene CIS-FACTORIAL HepG2 Assay for human Myelocytomatosis (Myc) Proto-Oncogene Transcription Factor (AID 2282990); conditions: HepG2, Attagene cis-reporter transcription factor activity; actives raise or lower the signal
# Chain of Myc proto-oncogene protein (Homo sapiens) (P01106 whole entry, looked up): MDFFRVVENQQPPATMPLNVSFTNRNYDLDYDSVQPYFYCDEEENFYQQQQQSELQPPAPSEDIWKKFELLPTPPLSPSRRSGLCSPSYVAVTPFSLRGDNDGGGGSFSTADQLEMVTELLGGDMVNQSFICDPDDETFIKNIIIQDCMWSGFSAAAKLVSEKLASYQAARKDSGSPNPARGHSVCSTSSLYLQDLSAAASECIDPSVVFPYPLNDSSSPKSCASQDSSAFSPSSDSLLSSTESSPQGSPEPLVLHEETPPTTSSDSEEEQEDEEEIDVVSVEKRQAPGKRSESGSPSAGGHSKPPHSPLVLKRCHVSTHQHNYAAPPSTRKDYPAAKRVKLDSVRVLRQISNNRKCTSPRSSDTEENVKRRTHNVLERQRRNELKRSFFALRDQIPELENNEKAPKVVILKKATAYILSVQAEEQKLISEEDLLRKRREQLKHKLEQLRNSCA
# In short: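 Transiently transfected HepG2 cells bearing cis-promoter reporter units for endogenous transcription factors; 24 h exposure. Reporter mRNA measured by RT-PCR, 6-FAM primer extension, HpaI cut and capillary electrophoresis; bidirectional fit relative to DMSO.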
# [8] = ATG_NRF2_ARE_CIS: Attagene CIS-FACTORIAL HepG2 Assay for human Nuclear Factor Erythroid 2 Related Factor 2 (NFR2) response to Antioxidant Response Elements (ARE) (AID 2282992); conditions: HepG2 Attagene ARE/NRF2 reporter, transcription factor activity; actives raise or lower the signal
# In short: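 Endogenous transcription factor activity in human liver HepG2 cells is tracked via a cis-element-driven reporter within a multiplexed set. mRNA induction is read by RT-PCR and capillary electrophoresis after 24 h, with DMSO as baseline.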
# [9] = ATG_Oct_MLP_CIS: Attagene CIS-FACTORIAL HepG2 Assay for human Octamer-Binding Transcription Factor (Oct) (AID 2282993); conditions: HepG2 Attagene cis-factorial Oct reporter, mRNA; actives raise or lower the signal
# In short: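 Multiplexed cis-reporter assay in human liver HepG2 cells, 24 h incubation. Reporter RNA amplified and labelled, then resolved by capillary electrophoresis; DMSO serves as negative control and baseline.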
# [10] = molecular target: Cellular tumor antigen p53 (Homo sapiens) (UniProt P04637); assay: ATG_p53_CIS: Attagene CIS-FACTORIAL HepG2 Assay for human p53 Transcription Factor (AID 2282994); conditions: HepG2 p53 cis-element reporter, Attagene mRNA; actives raise or lower the signal
# Chain of Cellular tumor antigen p53 (Homo sapiens) (P04637 whole entry, looked up, the tested form may be a part): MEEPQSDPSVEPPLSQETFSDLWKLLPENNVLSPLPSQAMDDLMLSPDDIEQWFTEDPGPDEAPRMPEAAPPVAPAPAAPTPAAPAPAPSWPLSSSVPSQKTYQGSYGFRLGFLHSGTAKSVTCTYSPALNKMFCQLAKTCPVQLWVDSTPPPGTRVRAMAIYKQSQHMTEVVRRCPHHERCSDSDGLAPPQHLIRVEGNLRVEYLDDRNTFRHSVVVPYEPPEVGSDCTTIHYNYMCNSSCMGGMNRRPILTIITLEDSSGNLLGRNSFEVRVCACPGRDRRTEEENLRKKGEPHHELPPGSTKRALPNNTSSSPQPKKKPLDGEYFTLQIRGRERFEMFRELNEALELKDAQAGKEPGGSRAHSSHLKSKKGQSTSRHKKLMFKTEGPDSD
# In short: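 Steps: transfect HepG2 with multiplexed cis reporter constructs; dose chemicals 24 h; extract RNA, reverse-transcribe, PCR-amplify reporter sequences; FAM-label, HpaI-digest, resolve fragments by CE. Activity fitted both directions relative to DMSO.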
# [11] = BSK_3C_TissueFactor: BioMAP Diversity Plus: 3C Assay for Tissue Factor Biomarker Activity (AID 2282997); conditions: BioMAP 3C HUVEC, tissue factor biomarker readout; actives raise or lower the signal
# In short: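 HUVEC, 3C system, 24 h post-dose; Tissue Factor by ELISA; bidirectional fit vs DMSO baseline.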
# [12] = BSK_3C_uPAR: BioMAP Diversity Plus: 3C Assay for Urokinase-type plasminogen activator receptor (uPAR) Biomarker Activity (AID 2282998); conditions: BioMAP 3C HUVEC, uPAR biomarker ELISA; actives raise or lower the signal
# In short: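 Dose primary human umbilical vein endothelial cells, incubate 24 h, measure cell-surface uPAR by ELISA, then fit the signal in both directions against the DMSO negative control.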
# [13] = BSK_4H_Eotaxin3: BioMAP Diversity Plus: 4H Assay for Eotaxin 3 Biomarker Activity (AID 2283000); conditions: primary human endothelial cells (HUVEC); actives raise or lower the signal;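 on outcome: CCL26 protein level quantified by ELISA in parallel with SRB cytotoxicity check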
# In short: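 Readout is Eotaxin-3 (CCL26) level by ELISA in primary human umbilical vein endothelial cells harvested 24 h after chemical exposure; activity fitted in both directions against DMSO control.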
# [14] = molecular target: human Peroxisome Proliferator-activated Receptor alpha (PPARa), PPARA (gene 5465) (UniProt Q07869); assay: ATG_PPARa_TRANS: Attagene TRANS-FACTORIAL HepG2 Assay for human Peroxisome Proliferator-activated Receptor alpha (PPARa) (AID 2283001; active means hit-call score of the fitted dose curve at least 0.9, where 1 is the maximum)
# Chain of human Peroxisome Proliferator-activated Receptor alpha (PPARa), PPARA (gene 5465) (Q07869 whole entry, looked up, the tested form may be a part): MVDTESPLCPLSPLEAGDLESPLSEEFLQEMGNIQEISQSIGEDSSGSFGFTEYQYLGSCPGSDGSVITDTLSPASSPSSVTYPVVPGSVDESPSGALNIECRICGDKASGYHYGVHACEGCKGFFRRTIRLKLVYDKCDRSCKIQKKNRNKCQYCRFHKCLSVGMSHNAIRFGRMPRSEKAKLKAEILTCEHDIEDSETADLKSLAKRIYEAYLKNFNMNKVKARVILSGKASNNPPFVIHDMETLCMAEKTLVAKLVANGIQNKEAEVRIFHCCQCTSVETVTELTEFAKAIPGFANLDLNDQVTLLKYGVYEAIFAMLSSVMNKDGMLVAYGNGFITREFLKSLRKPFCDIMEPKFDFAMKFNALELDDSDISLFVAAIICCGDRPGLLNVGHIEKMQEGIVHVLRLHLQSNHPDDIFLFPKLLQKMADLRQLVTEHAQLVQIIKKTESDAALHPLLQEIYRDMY
# In short: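 Transient HepG2 transfection, GAL4-UAS reporters, NR-Gal4 chimeras; 24 h compound exposure. Readout: reporter transcripts by RT-PCR, 6-FAM primer extension, HpaI digest, capillary electrophoresis. Positive direction vs DMSO baseline.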
# [15] = molecular target: human Peroxisome Proliferator-activated Receptor delta (PPARd), PPARD (gene 5467) (UniProt Q03181); assay: ATG_PPARd_TRANS: Attagene TRANS-FACTORIAL HepG2 Assay for human Peroxisome Proliferator-activated Receptor delta (PPARd) (AID 2283002; active means hit-call score of the fitted dose curve at least 0.9, where 1 is the maximum)
# Chain of human Peroxisome Proliferator-activated Receptor delta (PPARd), PPARD (gene 5467) (Q03181 whole entry, looked up, the tested form may be a part): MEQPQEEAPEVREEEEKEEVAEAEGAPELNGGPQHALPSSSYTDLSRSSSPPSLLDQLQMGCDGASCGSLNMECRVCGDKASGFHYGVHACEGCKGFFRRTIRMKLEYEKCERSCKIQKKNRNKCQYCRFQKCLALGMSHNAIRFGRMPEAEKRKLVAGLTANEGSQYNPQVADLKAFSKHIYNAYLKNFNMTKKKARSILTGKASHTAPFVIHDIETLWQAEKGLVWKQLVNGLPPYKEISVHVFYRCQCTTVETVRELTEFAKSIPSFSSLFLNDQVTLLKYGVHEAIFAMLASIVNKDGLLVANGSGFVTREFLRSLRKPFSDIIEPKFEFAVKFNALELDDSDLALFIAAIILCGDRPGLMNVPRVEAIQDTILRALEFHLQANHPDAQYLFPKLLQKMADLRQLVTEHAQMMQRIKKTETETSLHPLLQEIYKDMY
# In short: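 HepG2 cells transiently transfected with GAL4-UAS multiplexed reporter units driven by exogenous chimeric NR-GAL4 proteins; 24 h compound exposure. Reporter mRNA measured by RT-PCR, 6-FAM primer extension, HpaI digestion and capillary electrophoresis; gain of signal fitted relative to DMSO.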
# [16] = ATG_NF_kB_CIS: Attagene CIS-FACTORIAL HepG2 Assay for human Nuclear Factor Kappa B (NF-kB) (AID 2282991); conditions: HepG2 Attagene cis-factorial NF-kB reporter mRNA; actives raise or lower the signal
# In short: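 Readout is reporter transcript level, gain or loss versus DMSO, measured 24 h post-dose via RT-PCR, fluorescent labelling and capillary electrophoresis. Human HepG2 liver cells carried transiently transfected CIS reporter constructs reflecting endogenous factors.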
# [17] = molecular target: Hepatocyte nuclear factor 4-alpha (Homo sapiens) (UniProt P41235); assay: ATG_HNF4a_TRANS: Attagene TRANS-FACTORIAL HepG2 Assay for human Hepatocyte Nuclear Factor 4 alpha (HNF4a) (AID 2282982; active means hit-call score of the fitted dose curve at least 0.9, where 1 is the maximum); conditions: HepG2 HNF4a transactivation reporter, mRNA readout
# Chain of Hepatocyte nuclear factor 4-alpha (Homo sapiens) (P41235 whole entry, looked up): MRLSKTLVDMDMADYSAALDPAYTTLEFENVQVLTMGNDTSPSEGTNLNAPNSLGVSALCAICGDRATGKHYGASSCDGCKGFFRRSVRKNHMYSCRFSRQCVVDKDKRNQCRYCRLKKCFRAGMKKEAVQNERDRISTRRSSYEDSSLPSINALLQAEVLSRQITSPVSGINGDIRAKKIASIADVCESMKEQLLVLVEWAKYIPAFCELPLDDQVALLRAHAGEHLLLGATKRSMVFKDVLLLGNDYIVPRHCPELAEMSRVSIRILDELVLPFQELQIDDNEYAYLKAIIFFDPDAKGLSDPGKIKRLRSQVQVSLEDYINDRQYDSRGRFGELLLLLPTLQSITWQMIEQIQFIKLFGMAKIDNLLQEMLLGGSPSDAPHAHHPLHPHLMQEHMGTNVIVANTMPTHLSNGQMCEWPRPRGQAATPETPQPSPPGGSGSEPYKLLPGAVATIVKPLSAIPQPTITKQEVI
# In short: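 Transient MRTU transfection of HepG2, 24 h dosing. Readout: reporter mRNA via RT-PCR + capillary electrophoresis, fluorescence; activity fit upward relative to DMSO control.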
# [18] = ATG_M_32_TRANS: Attagene TRANS-FACTORIAL HepG2 Assay for M32 Transcription Factor (Internal Marker) (AID 2282984; active means hit-call score of the fitted dose curve at least 0.9, where 1 is the maximum;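 further: transcript level of a background control reporter unit measured by RT-PCR and capillary electrophoresis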); conditions: HepG2 Attagene TRANS M32 internal marker reporter
# In short: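 Read-out: fluorescent reporter cDNA fragments resolved by capillary electrophoresis after RT-PCR of total RNA. Transfected HepG2 cells were exposed to chemical for 24 h. Activity scored in the positive direction relative to DMSO.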
# [19] = molecular target: Nuclear receptor subfamily 4 group A member 2 (Homo sapiens) (UniProt P43354); assay: ATG_NURR1_TRANS: Attagene TRANS-FACTORIAL HepG2 Assay for human Nuclear Receptor Related Protein 1 (NURR1) (AID 2282985; active means hit-call score of the fitted dose curve at least 0.9, where 1 is the maximum); conditions: HepG2 Attagene TRANS reporter, mRNA readout
# Chain of Nuclear receptor subfamily 4 group A member 2 (Homo sapiens) (P43354 whole entry, looked up, the tested form may be a part): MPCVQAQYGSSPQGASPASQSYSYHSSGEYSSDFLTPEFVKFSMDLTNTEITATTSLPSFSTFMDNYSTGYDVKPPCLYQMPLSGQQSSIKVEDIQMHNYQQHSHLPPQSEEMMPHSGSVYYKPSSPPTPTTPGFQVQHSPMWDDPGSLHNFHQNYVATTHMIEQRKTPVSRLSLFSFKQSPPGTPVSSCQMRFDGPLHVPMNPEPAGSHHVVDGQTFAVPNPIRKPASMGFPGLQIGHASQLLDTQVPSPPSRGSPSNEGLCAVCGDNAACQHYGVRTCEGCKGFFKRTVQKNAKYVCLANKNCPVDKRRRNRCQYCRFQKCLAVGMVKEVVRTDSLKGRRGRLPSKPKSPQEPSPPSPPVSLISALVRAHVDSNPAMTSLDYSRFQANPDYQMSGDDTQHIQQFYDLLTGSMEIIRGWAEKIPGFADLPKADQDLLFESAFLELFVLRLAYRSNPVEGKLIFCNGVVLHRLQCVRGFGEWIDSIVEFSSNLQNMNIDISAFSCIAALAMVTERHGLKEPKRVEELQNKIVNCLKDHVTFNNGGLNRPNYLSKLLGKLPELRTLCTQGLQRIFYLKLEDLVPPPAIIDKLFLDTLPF
# In short: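 Read-out: reporter mRNA induction by RT-PCR plus capillary electrophoresis with fluorescence detection, after 24 h dosing of transfected HepG2 cells. Exogenous NR-Gal4 chimera activity drives GAL4-UAS reporter; activity fitted upward versus DMSO.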
# [20] = BSK_3C_VCAM1: BioMAP Diversity Plus: 3C Assay for Vascular cell adhesion molecule 1 (VCAM1) Biomarker Activity (AID 2282999); conditions: BioMAP 3C HUVEC, VCAM1 ELISA, cytokine-stimulated; actives raise or lower the signal
# In short: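 HUVEC primary cells, 24 h compound exposure; VCAM-1 by ELISA; gain/loss of signal fitted bidirectionally vs DMSO baseline.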
smiles,measurement,setting,value
OCCCl,outcome,[1],inactive
same,outcome,[2],inactive
same,outcome,[3],inactive
same,outcome,[4],inactive
same,outcome,[5],inactive
same,outcome,[6],inactive
same,outcome,[7],inactive
same,outcome,[8],inactive
same,outcome,[9],inactive
same,outcome,[10],inactive
same,outcome,[11],inactive
same,outcome,[12],inactive
same,outcome,[13],inactive
same,outcome,[14],inactive
same,outcome,[15],inactive
CN(C)[C@@H]1C(=O)C(C(N)=O)=C(O)[C@@]2(O)C(=O)C3=C(O)c4c(O)cccc4[C@@](C)(O)[C@H]3C[C@@H]12,outcome,[1],inactive
same,outcome,[2],inactive
same,outcome,[4],inactive
same,outcome,[5],inactive
same,outcome,[6],inactive
same,outcome,[16],inactive
same,outcome,[8],inactive
same,outcome,[9],inactive
same,outcome,[10],inactive
same,outcome,[12],inactive
same,outcome,[14],inactive
same,outcome,[15],inactive
CNC(=O)Oc1cccc2c1OC(C)(C)C2,outcome,[1],inactive
same,outcome,[2],inactive
same,outcome,[17],inactive
same,outcome,[18],inactive
same,outcome,[19],inactive
same,outcome,[4],inactive
same,outcome,[5],inactive
same,outcome,[6],inactive
same,outcome,[7],inactive
same,outcome,[8],inactive
same,outcome,[9],inactive
same,outcome,[10],inactive
same,outcome,[11],inactive
same,outcome,[12],inactive
same,outcome,[20],inactive
same,outcome,[13],inactive
same,outcome,[15],inactive
Nc1ccc(Cl)cc1N,outcome,[1],inactive
same,outcome,[2],inactive
same,outcome,[3],inactive
same,outcome,[18],inactive
same,outcome,[19],inactive
same,outcome,[4],inactive
same,outcome,[5],inactive
same,outcome,[6],inactive
same,outcome,[7],inactive
same,outcome,[16],inactive
same,AC50,[9],29.5 µM (active)
same,AC50,[10],8.6 µM (active)
same,outcome,[11],inactive
same,outcome,[12],inactive
same,AC50,[13],2.15 µM (active)
same,outcome,[14],inactive
